In PubChem BioAssay (Tox21):
Where “and” joins values, the source holds several entries; their conditions need not be identical. Equal values may be shown once. Some compounds were tested as several samples or in several runs, with calls that do not always agree. Calls of active or inactive are those of the source. A call without a number means that no potency is given here. Unless noted, calls follow the shape of the dose curve; as a rule, active = well fitted curve in the direction sought with a large enough effect in the repeat runs; inconclusive = weak or mixed curves; inactive = no such curve, though single readings can be large; an effect the other way counts as inactive or inconclusive.

Columns and labels:
[1] = qHTS assay to identify small molecule antagonists of the glucocorticoid receptor (GR) signaling pathway - cell viability counter screen (AID 720693); also: nearly all actives have a fitted effect of over 55% in size
[2] = qHTS assay for identifying genotoxic compounds that show differential cytotoxicity against isogenic chicken DT40 cell lines with known DNA damage response pathways - wild type cell line (AID 743012); also: nearly all actives have a fitted effect of over 60% in size; also: potency is read from the fitted curve at half-maximal effect
How it was run: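 First, wild type DT40 cells were plated at 300 per well and equilibrated about 0.5 h at 37 C/5% CO2. Next, compounds in DMSO were added and exposure lasted 40 h. Finally, CellTiter-Glo was added for 30 min at room temperature and luminescence recorded.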

[3] = qHTS assay for identifying genotoxic compounds that show differential cytotoxicity against isogenic chicken DT40 cell lines with known DNA damage response pathways - Rev3 mutant cell line (AID 743014); also: nearly all actives have a fitted effect of over 55% in size; also: potency is read from the fitted curve at half-maximal effect
[4] = qHTS assay for identifying genotoxic compounds that show differential cytotoxicity against isogenic chicken DT40 cell lines with known DNA damage response pathways - Rad54/Ku70 mutant cell line (AID 743015); also: nearly all actives have a fitted effect of over 60% in size; also: potency is read from the fitted curve at half-maximal effect
[5] = qHTS assay to identify small molecule antagonists of the androgen receptor (AR) signaling pathway - cell viability counter screen (AID 743033; also: nearly all actives have a fitted effect of over 45% in size)
[6] = qHTS assay to identify small molecule antagonists of the androgen receptor (AR) signaling pathway using the MDA cell line - cell viability counter screen (AID 743041; also: nearly all actives have a fitted effect of over 45% in size)
How it was run: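 Viability counter screen run alongside the AR antagonist reporter: cells seeded 5 h before compound, R1881 added, 16 h incubation at 37C without CO2, fluorescent CellTiter-Fluor signal quantified.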

[7] = qHTS assay to identify small molecule antagonists of the thyroid receptor (TR) signaling pathway - cell viability counter screen (AID 743064); also: nearly all actives have a fitted effect of over 50% in size; also: potency is read from the fitted curve at half-maximal effect
How it was run: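 Rat GH3 pituitary tumor cells stably expressing two TR response elements driving luciferase were plated, rested 4 h, then dosed with library compounds and T3 (1 nM final). After 23.5 h at 37 °C, CellTiter-Fluor was added for 30 min and fluorescence recorded.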

[8] = qHTS assay to identify small molecule antagonists of the thyroid receptor (TR) signaling pathway (AID 743065); also: nearly all actives have a fitted effect of over 55% in size; also: potency is read from the fitted curve at half-maximal effect
How it was run: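 GH3.TRE-Luc rat pituitary cells carrying two TR response elements driving luciferase were plated for 4 h, given compound plus 1 nM T3 (final), and incubated 23.5 h at 37 C. ONE-Glo luminescence measured reporter inhibition; CellTiter-Fluor fluorescence tracked cytotoxicity.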

[9] = tested on: thyroid hormone receptor (rat, GH3 cells); assay: qHTS assay to identify small molecule agonists of the thyroid receptor (TR) signaling pathway (AID 743066; calls by dose curve)
[10] = biological target: Estrogen receptor (Homo sapiens) (UniProt P03372); assay: qHTS assay to identify small molecule antagonists of the estrogen receptor alpha (ER-alpha) signaling pathway (AID 743069; active = well fitted curve in the direction sought with a large enough effect in the signal ratio in the repeat runs, not every such curve was filed as active; inconclusive = weak or mixed curves, or effect the other way; inactive = no such curve, though single readings can be large or run the other way; the % refers to the signal ratio; also: potency is read from the fitted curve at half-maximal effect)
How it was run: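 Estradiol-stimulated ER-alpha-UAS-bla HEK293 cells, 18 hr compound exposure at 37C. LiveBLAzer B/G substrate, 2 hr RT, fluorescence read.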

[11] = qHTS assay to identify small molecule antagonists of the estrogen receptor alpha (ER-alpha) signaling pathway - cell viability counter screen (AID 743074; calls by dose curve;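 also: HEK293 cells carrying ER-alpha-UAS-bla reporter stimulated with 17beta-estradiol; nearly all actives have a fitted effect of over 45% in size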)
[12] = biological target: Estrogen receptor (Homo sapiens) (UniProt P03372); assay: qHTS assay to identify small molecule agonists of the estrogen receptor alpha (ER-alpha) signaling pathway (AID 743075; calls by dose curve;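 also: HEK293 GripTite cells with ER-alpha and UAS-driven beta-lactamase reporter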; also: potency is read from the fitted curve at half-maximal effect)
[13] = biological target: Estrogen receptor (Homo sapiens) (UniProt P03372); assay: qHTS assay to identify small molecule agonists of the estrogen receptor alpha (ER-alpha) signaling pathway using the BG1 cell line (AID 743079); also: nearly all actives have a fitted effect of over 20% in size; also: potency is read from the fitted curve at half-maximal effect
[14] = qHTS assay to identify small molecule antagonists of the estrogen receptor alpha (ER-alpha) signaling pathway using the BG1 cell line (AID 743080; calls by dose curve;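 also: BG1 cells stimulated with 17beta-estradiol alongside compound; nearly all actives have a fitted effect of over 25% in size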)
How it was run: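 Readout is ONE-Glo luminescence, taken 30 min at room temperature after reagent addition, preceded by a CellTiter-Fluor viability read; BG1-Luc-4E2 cells had received compound and 17beta-estradiol for 21.5 h at 37 C.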

[15] = qHTS assay to identify small molecule antagonists of the estrogen receptor alpha (ER-alpha) signaling pathway using the BG1 cell line - cell viability counter screen (AID 743081);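 also: compound given together with 17beta-estradiol as the ER stimulus; nearly all actives have a fitted effect of over 45% in size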; also: potency is read from the fitted curve at half-maximal effect
[16] = biological target: Aromatase (Homo sapiens) (UniProt P11511); assay: qHTS assay to identify aromatase inhibitors (AID 743083); also: nearly all actives have a fitted effect of over 55% in size; also: potency is read from the fitted curve at half-maximal effect
[17] = biological target: Androgen receptor (Homo sapiens) (UniProt P10275); assay: qHTS assay to identify small molecule antagonists of the androgen receptor (AR) signaling pathway (AID 743035; active = well fitted inhibition curve with a large enough effect in the signal ratio in the repeat runs, not every such curve was filed as active; inconclusive = weak or mixed curves, or effect the other way; inactive = no such curve, though single readings can be large or run the other way; the % refers to the signal ratio; also: potency is read from the fitted curve at half-maximal effect)
How it was run: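 Beta-lactamase FRET read (2 h RT incubation with LiveBLAzer B/G) following 16 h of compound plus R1881 treatment of AR-UAS-bla HEK293 cells, which had been pre-incubated 4 h at 37C.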

[18] = biological target: Androgen receptor (Homo sapiens) (UniProt P10275); assay: qHTS assay to identify small molecule agonists of the androgen receptor (AR) signaling pathway (AID 743036; active = well fitted activation curve with a large enough effect in the signal ratio in the repeat runs, with a control signal flat, not every such curve was filed as active; inconclusive = weak or mixed curves, or effect the other way; inactive = no such curve, though single readings can be large or run the other way; the % refers to the signal ratio)
How it was run: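 Quantitative HTS of the Tox21 10K library in HEK293 cells bearing a stably integrated UAS-controlled beta-lactamase reporter. Compound exposure lasted 16 h at 37C. Reporter activity was detected by FRET substrate fluorescence after 2 h at room temperature.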

[19] = biological target: Androgen receptor (Homo sapiens) (UniProt P10275); assay: qHTS assay to identify small molecule agonists of the androgen receptor (AR) signaling pathway using the MDA cell line (AID 743040; also: nearly all actives have a fitted effect of over 20% in size); settings: MDA-kb2 AR-luc cells, MMTV luciferase, 16 h; activity change: at 70.3 µM (top of the series), stronger effect = higher value
How it was run: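 Luminescence from ONE-Glo, read after 30 min at room temperature, reflects MMTV-driven luciferase in MDA-kb2 cells (AR- and GR-responsive). Treatment lasted 16 h at 37C, 0% CO2.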

[20] = biological target: Androgen receptor (Homo sapiens) (UniProt P10275); assay: qHTS assay to identify small molecule antagonists of the androgen receptor (AR) signaling pathway using the MDA cell line (AID 743042)
How it was run: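 MDA-kb2 cells (human breast carcinoma, stably carrying an MMTV-luciferase reporter responsive to AR and GR) were plated at 3,000 cells/well and preincubated 5 hr at 37C, then given compound plus R1881 agonist for 16 h. ONE-Glo luminescence was read.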

Aromatase (Homo sapiens), sequence (P11511 whole entry, looked up): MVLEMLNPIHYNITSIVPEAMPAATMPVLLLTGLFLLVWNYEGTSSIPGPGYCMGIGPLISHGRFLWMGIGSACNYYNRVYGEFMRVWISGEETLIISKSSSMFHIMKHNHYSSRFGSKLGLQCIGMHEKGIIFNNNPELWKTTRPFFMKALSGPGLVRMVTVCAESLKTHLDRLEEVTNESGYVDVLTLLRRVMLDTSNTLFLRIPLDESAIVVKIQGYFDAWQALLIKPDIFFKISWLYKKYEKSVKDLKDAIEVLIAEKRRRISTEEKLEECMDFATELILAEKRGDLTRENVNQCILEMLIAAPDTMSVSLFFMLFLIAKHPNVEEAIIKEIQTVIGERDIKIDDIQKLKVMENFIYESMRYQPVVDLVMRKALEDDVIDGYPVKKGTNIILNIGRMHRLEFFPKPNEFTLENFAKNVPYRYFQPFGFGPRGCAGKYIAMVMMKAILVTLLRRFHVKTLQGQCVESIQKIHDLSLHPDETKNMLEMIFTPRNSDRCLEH
Androgen receptor (Homo sapiens), sequence (P10275 whole entry, looked up): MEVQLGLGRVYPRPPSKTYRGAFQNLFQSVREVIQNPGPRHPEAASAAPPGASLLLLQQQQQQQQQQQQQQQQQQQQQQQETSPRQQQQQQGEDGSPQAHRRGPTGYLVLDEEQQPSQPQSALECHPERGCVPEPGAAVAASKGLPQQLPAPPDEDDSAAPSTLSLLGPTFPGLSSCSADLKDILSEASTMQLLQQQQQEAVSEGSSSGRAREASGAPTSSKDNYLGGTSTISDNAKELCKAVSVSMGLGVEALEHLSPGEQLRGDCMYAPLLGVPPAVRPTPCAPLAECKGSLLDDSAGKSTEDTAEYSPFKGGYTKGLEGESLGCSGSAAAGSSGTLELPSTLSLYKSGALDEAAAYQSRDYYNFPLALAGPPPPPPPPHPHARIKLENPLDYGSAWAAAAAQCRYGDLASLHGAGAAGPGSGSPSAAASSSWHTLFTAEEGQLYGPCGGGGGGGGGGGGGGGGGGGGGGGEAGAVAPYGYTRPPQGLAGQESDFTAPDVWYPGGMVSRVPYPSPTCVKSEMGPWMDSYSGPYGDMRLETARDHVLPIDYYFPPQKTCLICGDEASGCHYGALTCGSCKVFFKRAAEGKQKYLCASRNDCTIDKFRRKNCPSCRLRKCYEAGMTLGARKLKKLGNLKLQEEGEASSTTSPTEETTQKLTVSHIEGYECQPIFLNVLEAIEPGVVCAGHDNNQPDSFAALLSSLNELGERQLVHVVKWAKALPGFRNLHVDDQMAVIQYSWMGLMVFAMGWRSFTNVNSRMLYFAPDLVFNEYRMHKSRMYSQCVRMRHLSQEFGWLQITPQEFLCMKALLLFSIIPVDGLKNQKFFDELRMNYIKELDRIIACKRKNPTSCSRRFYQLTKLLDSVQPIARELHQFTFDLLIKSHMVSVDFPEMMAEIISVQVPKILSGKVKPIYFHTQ
Estrogen receptor (Homo sapiens), sequence (P03372 whole entry, looked up): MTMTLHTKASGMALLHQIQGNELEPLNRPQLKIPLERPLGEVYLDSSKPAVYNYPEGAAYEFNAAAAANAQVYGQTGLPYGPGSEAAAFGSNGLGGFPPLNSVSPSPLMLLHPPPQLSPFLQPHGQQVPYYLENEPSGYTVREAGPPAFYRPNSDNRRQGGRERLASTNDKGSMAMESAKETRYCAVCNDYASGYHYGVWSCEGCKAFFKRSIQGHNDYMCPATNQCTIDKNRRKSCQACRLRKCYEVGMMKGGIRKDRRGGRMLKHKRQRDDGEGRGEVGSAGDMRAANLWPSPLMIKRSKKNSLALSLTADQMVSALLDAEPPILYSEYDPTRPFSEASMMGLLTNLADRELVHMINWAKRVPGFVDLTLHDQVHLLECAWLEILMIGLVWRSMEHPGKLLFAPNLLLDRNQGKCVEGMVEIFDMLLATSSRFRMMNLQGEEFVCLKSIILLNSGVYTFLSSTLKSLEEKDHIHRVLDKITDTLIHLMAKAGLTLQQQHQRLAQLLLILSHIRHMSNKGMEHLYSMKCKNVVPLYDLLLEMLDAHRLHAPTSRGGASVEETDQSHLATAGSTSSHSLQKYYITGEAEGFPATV

## CCN(N=O)C(N)=O
[1]
  Potency: inactive
[2]
  Potency: inactive
[3]
  Potency: inactive
[4]
  Potency: inactive
[5]
  Potency: inactive
[6]
  Potency: inactive
[7]
  Potency: inactive
[8]
  Potency: inactive
[9]
  Potency: inactive
[10]
  Potency: inactive
[11]
  Potency: inactive
[12]
  Potency: inactive
[13]
  Potency: inactive
[14]
  Potency: inactive
[15]
  Potency: inactive
[16]
  Potency: inactive

## CCc1cccc(CC)c1N(COC)C(=O)CCl
[1]
  Potency: inactive
[2]
  Potency: 19.3 µM (active)
[3]
  Potency: 5.91 µM (active) and 5.45 µM (active)
[4]
  Potency: 29.6 µM (active) and 10.9 µM (active)
[5]
  Potency: inactive
[17]
  Potency: 26.7 µM (active) and 38.9 µM (active)
[18]
  Potency: inactive
[19]
  Potency: inactive
[6]
  Potency: inactive
[20]
  Potency: 61.1 µM (active)
[7]
  Potency: inactive
[8]
  Potency: 54.5 µM (active)
[9]
  Potency: inactive
[11]
  Potency: inactive
[12]
  Potency: inactive
[13]
  Potency: inactive
[14]
  Potency: inactive
[15]
  Potency: inactive
[16]
  Potency: 61.1 µM (active)

## C=CCc1ccc2c(c1)OCO2
[1]
  Potency: inactive
[2]
  Potency: inactive
[3]
  Potency: inactive
[4]
  Potency: inactive
[5]
  Potency: inactive
[6]
  Potency: inactive
[7]
  Potency: inactive
[8]
  Potency: inactive
[9]
  Potency: inactive
[11]
  Potency: inactive
[15]
  Potency: inactive
[16]
  Potency: inactive

## COc1ccc(C=O)cc1
[1]
  Potency: inactive
[2]
  Potency: inactive
[3]
  Potency: inactive
[4]
  Potency: inactive
[5]
  Potency: inactive
[6]
  Potency: inactive
[7]
  Potency: inactive
[8]
  Potency: inactive
[9]
  Potency: inactive
[10]
  Potency: inactive
[11]
  Potency: inactive
[12]
  Potency: inactive
[13]
  Potency: inactive
[14]
  Potency: inactive
[15]
  Potency: inactive
[16]
  Potency: inactive

## Cc1ccc2c(c1N)C(=O)c1ccccc1C2=O
[1]
  Potency: inactive
[2]
  Potency: inactive
[3]
  Potency: inactive
[4]
  Potency: 24.1 µM (active) and 30.6 µM (active)
[5]
  Potency: inactive
[6]
  Potency: inactive
[7]
  Potency: 67.8 µM (active)
[8]
  Potency: inactive
[9]
  Potency: inactive
[10]
  Potency: inactive
[11]
  Potency: inactive
[12]
  Potency: 389 nM [inconclusive] (active)
[13]
  Potency: 3.03 µM (active) and 4.33 µM (active)
[15]
  Potency: 30.3 µM (active) and 27.3 µM (active)
[16]
  Potency: inactive

## CCOCN(C(=O)CCl)c1c(C)cccc1CC
[1]
  Potency: inactive
[2]
  Potency: 51.4 µM (active) and 17.2 µM (active)
[3]
  Potency: 7.27 µM (active) and 6.11 µM (active)
[4]
  Potency: 20.5 µM (active) and 7.7 µM (active)
[5]
  Potency: inactive
[6]
  Potency: inactive
[7]
  Potency: inactive
[8]
  Potency: 64.8 µM (active) and 61.1 µM (active)
[9]
  Potency: inactive
[10]
  Potency: 24.5 µM [inconclusive] (active)
[11]
  Potency: inactive
[12]
  Potency: inactive
[13]
  Potency: inactive
[14]
  Potency: inactive
[15]
  Potency: inactive
[16]
  Potency: 28.9 µM (active) and 54.5 µM (active)

## Nn1cnnc1
[1]
  Potency: inactive
[2]
  Potency: inactive
[3]
  Potency: inactive
[4]
  Potency: inactive
[5]
  Potency: inactive
[6]
  Potency: inactive
[7]
  Potency: inactive
[8]
  Potency: inactive
[9]
  Potency: inactive
[10]
  Potency: inactive
[11]
  Potency: inactive
[12]
  Potency: inactive
[13]
  Potency: inactive
[14]
  Potency: inactive
[15]
  Potency: inactive
[16]
  Potency: inactive

## CCCCCCCCCCCOC(=O)c1ccccc1C(=O)OCCCCCCCCCCC
[1]
  Potency: inactive
[2]
  Potency: inactive
[3]
  Potency: inactive
[4]
  Potency: inactive
[5]
  Potency: inactive
[6]
  Potency: inactive
[7]
  Potency: inactive
[8]
  Potency: inactive
[9]
  Potency: inactive
[10]
  Potency: inactive
[11]
  Potency: inactive
[12]
  Potency: inactive
[13]
  Potency: 26.6 µM (active) and inactive
[14]
  Potency: inactive
[15]
  Potency: inactive
[16]
  Potency: inactive

## CC(C)c1ccc(CO)cc1
[1]
  Potency: inactive
[2]
  Potency: inactive
[3]
  Potency: inactive
[4]
  Potency: inactive
[5]
  Potency: inactive
[17]
  Potency: inactive
[6]
  Potency: inactive
[7]
  Potency: inactive
[8]
  Potency: inactive
[9]
  Potency: inactive
[10]
  Potency: inactive
[11]
  Potency: inactive
[12]
  Potency: 43.7 µM [inconclusive] (active) and inactive
[13]
  Potency: 54.5 µM (active) and inactive
[14]
  Potency: inactive
[15]
  Potency: inactive
[16]
  Potency: inactive

## C=C(C)C(=O)OCC1CO1 (stereo unspecified)
[1]
  Potency: inactive
[2]
  Potency: inactive
[3]
  Potency: inactive
[4]
  Potency: inactive
[5]
  Potency: inactive
[6]
  Potency: inactive
[7]
  Potency: inactive
[8]
  Potency: inactive
[9]
  Potency: inactive
[10]
  Potency: inactive
[11]
  Potency: inactive
[12]
  Potency: inactive
[13]
  Potency: inactive
[14]
  Potency: inactive
[15]
  Potency: inactive
[16]
  Potency: inactive

## Cc1ccccc1[N+](=O)[O-]
[1]
  Potency: inactive
[2]
  Potency: inactive
[3]
  Potency: inactive
[4]
  Potency: inactive
[5]
  Potency: inactive
[6]
  Potency: inactive
[7]
  Potency: inactive
[8]
  Potency: inactive
[9]
  Potency: inactive
[10]
  Potency: inactive
[11]
  Potency: inactive
[12]
  Potency: inactive
[13]
  Potency: inactive
[14]
  Potency: inactive
[15]
  Potency: inactive
[16]
  Potency: inactive

## CCN(CC)C(=O)SCc1ccc(Cl)cc1
[1]
  Potency: inactive
[2]
  Potency: 43.3 µM (active)
[3]
  Potency: 21.7 µM (active)
[4]
  Potency: 24.3 µM (active)
[5]
  Potency: inactive
[6]
  Potency: inactive
[7]
  Potency: inactive
[8]
  Potency: inactive
[9]
  Potency: inactive
[10]
  Potency: inactive
[11]
  Potency: inactive
[12]
  Potency: inactive
[13]
  Potency: inactive
[14]
  Potency: inactive
[15]
  Potency: inactive
[16]
  Potency: inactive
